Compound activity deposited in PubChem by several laboratories.
A selection: hits, their analogues and other compounds. The true share with any hit is near 2%.
S1P4 agonist: activates the human S1P4 receptor; S1P4-expressing cell line, agonist reporter assay; activation, % at 4.98 µM; actives 0.35% (n = 220,000); AID 1509; in the data active = activation above about 11%;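 note: 0% = DMSO vehicle and 100% = reference agonist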
EP2 antag: inhibitors of human EP2 prostaglandin E2 receptor | P43116 | C6 glioma cells expressing human EP2, cAMP TR-FRET; cells stimulated with saturating PGE2 | inhibition, % at 25 µM | actives 0.52% (n = 260,000) | AID 1422;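 active = percent inhibition above 40 after rounding to a whole number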;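 note: rat C6 glioma host cells with rolipram phosphodiesterase inhibitor present; the protocol text gives 20 µM as final concentration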
Target sequence (P43116 whole entry, looked up): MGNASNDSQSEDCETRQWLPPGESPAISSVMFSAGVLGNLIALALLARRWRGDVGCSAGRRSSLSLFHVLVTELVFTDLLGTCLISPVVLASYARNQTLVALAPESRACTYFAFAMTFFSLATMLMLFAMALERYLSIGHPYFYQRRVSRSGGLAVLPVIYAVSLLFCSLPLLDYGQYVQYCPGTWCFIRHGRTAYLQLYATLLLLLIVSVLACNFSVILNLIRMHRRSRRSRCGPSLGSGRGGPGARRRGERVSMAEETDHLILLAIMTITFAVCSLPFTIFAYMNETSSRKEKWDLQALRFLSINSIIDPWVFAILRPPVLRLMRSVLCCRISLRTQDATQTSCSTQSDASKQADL
S1P4 antagonist: antagonists of human S1P4 receptor. O95977. S1P4-expressing cells, antagonist mode, reporter read-out. inhibition, % at 4.98 µM. actives 0.26% (n = 220,000). AID 1510; in the data active = inhibition above about 29%;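 note: 0% = wells stimulated with agonist and 100% = vehicle wells without agonist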
S1P3 antagonist: antagonists of human S1P3 receptor. Q99500. CHO S1P3 NFAT-BLA reporter, FRET fluorescence, antagonist mode. inhibition, % at 4.98 µM. actives 0.27% (n = 170,000). AID 485;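 active = inhibition above the plate cutoff, the mean inhibition of test wells on that plate plus 3 SD, cut at about 28% in these data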;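 note: cells challenged with S1P at its EC80 of 0.8 µM; blue over green emission ratio from cleaved BLA substrate after 4 h stimulation; 0% = S1P-stimulated wells and 100% = unstimulated DMSO-only wells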
EP2 modulator: EP2 receptor (human) modulation; EP2-expressing cells, cAMP HTRF FRET, PGE2 co-stimulation; induction, % at 25 µM; actives 0.83% (n = 260,000); AID 940;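 active = compounds whose cAMP rise, as percent of the full-agonist control response, exceeds 60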;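 note: rat C6 glioma line stably carrying human EP2 under a CMV promoter; the protocol text gives 20 µM as final concentration; 100% = response of wells given 1 µM PGE2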
S1P4 antag cf: human S1P4 antagonism, confirmation; shares compounds with S1P4 antagonist; actives 71% (n = 520); inhibition, % at 4.98 µM; AID 1524; S1P4-expressing cell line, antagonist mode, reporter read-out; in the data active = inhibition above about 30%
S1P1 antagonist: human S1P1 antagonism as S1P4 antagonist counter-screen; shares compounds with S1P4 antagonist; cell-based S1P1 antagonist counterscreen, inhibition; inhibition, % at 4.98 µM; actives 37% (n = 520); in the data active = inhibition above about 40%;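 note: receptor stimulated with S1P near its EC80; 0% = agonist stimulated wells and 100% = vehicle only wells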
* = called active by the depositor; x = not tested or not shown; ! = not confirmed by another sample.

SMILES	S1P4 agonist	EP2 antag	S1P4 antagonist	S1P3 antagonist	EP2 modulator	S1P4 antag cf	S1P1 antagonist
CCNC(=S)N(Cc1ccc(OC)cc1)Cc1cc2cccc(C)c2[nH]c1=O	x	12	x	x	-26	x	x
Cc1ccc(NC(=O)CN(C)C2CCCCC2)cc1Br	0	5	32*	16	-36	19	39
COc1cccc(N2C(N)=NC(N)=NC2(C)C)c1	0	8	-17	-8	14	x	x
Cc1[nH]n2c(=O)cc(C(C)(C)C)nc2c1-c1ccccc1	1	17	34*	-7	3	1	12
Cc1oc2c(c1C(=O)NCc1cccnc1)C(=O)c1ccccc1C2=O	0	10	90*	-12	-53	116*	107*
COc1ccc2cc(CN(Cc3cccs3)C(=S)Nc3cccc(C)c3)c(=O)[nH]c2c1	x	6	x	x	30	x	x
CS(=O)(=O)c1ncc(Cl)c(C(=O)Nc2ccc3ccccc3c2)n1	-3	5	41*	0	-33	119*	54*
CCCn1c(=O)[nH]c2c(C(N)=O)nc(-c3cccc(F)c3)nc21	x	x	x	x	4	x	x
COC(=O)N/N=C\C=C\c1ccc2c(c1)OCO2	-1	12	55*	x	-3	-19	-14
Cc1cccc(NC(=O)C2CCCN(C(=O)NC3CCCCC3)C2)c1C (centres undefined)	0	6	36*	2	26	-16	-10
CCc1nnc(N/N=C/c2c(C)[nH]c3ccccc23)n1N	0	7	97*	11	-30	4	3
O=C(O)c1ccc2c(c1C(=O)O)C(=O)OC2(c1ccc(O)cc1)c1ccc(O)cc1	x	44*	x	x	20	x	x
Nc1c(C(=O)NCc2cccnc2)sc(=S)n1-c1ccccc1	3	4	-20	16	4	x	x
O=C1CN2C(=Nc3ccc(Cl)cc3C2c2ccccc2)CN1 (centres undefined)	1	12	-10	-21	20	x	x
COc1cc(NC(=O)c2cc(CC(C)C)on2)c(OC)cc1Cl	1	10	33*	-6	33	23	12
Oc1c(C=C2N=c3ccccc3=N2)sc(=S)n1-c1ccccc1	0	3	-23	-2	-9	x	x
CCCCCn1c(N2CCN(c3cccc(Cl)c3)CC2)nc2c1c(=O)[nH]c(=O)n2C	1	11	1	12	58	x	x
Cc1ccccc1CS(=O)(=O)c1nnc([C@H](Cc2ccccc2)NC(=O)OC(C)(C)C)o1	-2	2	71*	x	2	108*	34
CCC(c1nnnn1CCc1ccccc1)N1CCN(C(=O)c2ccco2)CC1 (centres undefined)	-2	13	33*	-20	9	7	18
CCn1c(C(CC(C)C)NC(=O)Cc2ccccc2OC)nc2cccnc21 (centres undefined)	x	8	x	x	-22	x	x
CCOC(=O)c1ccc(NC(=O)Cn2cc(C(C)=O)c3ccccc32)cc1	x	14	x	x	-62	x	x
Cc1ccc(C)c(OCC(=O)Nc2ccc3c(c2)OCO3)c1C	0	7	30*	8	29	2	6
CC(=O)n1cc(N(C(=O)CCl)c2ccc(C)cc2)c2ccccc21	1	12	29*	-13	9	106*	45*
CCOc1cc(N2CCOCC2)c(OCC)cc1NC(=O)c1cc(C)cc(C)c1	1	7	-1	-5	39	x	x
O=C(c1ncoc1-c1ccccc1F)N1CCN(c2ccccc2F)CC1	x	5	x	x	-9	x	x
SMILES	S1P4 agonist	EP2 antag	S1P4 antagonist	S1P3 antagonist	EP2 modulator	S1P4 antag cf	S1P1 antagonist
CCCc1cnc(NCCNCC(O)COc2ccc(Cl)c(Cl)c2)nc1 (centres undefined)	-1	3	31*	9	-27	25	64*
CCn1ncc(Br)c1C(=O)Nc1ccc(C(=O)OC(C)C)cc1	1	20	-3	x	-2	x	x
NC(=O)C(c1ccccc1)C1CCCC1 (centres undefined)	1	3	0	x	12	x	x
CC(C)N1CCC2(CC1)N=C(c1ccc3c(c1)OCO3)CC(c1cc(Cl)ccc1O)N2 (centres undefined)	0	24	35*	10	-21	79*	23
C=CCn1c(N2CCC(C(=O)Nc3ccc(N4CCOCC4)cc3)CC2)nc2ccccc21	x	x	x	x	-30	x	x
COc1cccc(NS(=O)(=O)c2ccc(OC)c(OC)c2)c1	1	8	-19	63*	18	x	x
Cc1[nH]c2ccccc2c1/C=N/Nc1nc2ccccc2[nH]1	1	16	50*	23	-22	57*	27
COc1ccc(N=C2S/C(=C\c3ccc(N4CCOCC4)o3)C(=O)N2CCc2c[nH]c3ccccc23)cc1	0	7	55*	x	23	68*	30
CC(=O)Nc1ccc(N2CCN(C(=O)C(C)C)CC2)cc1	x	9	x	x	-9	x	x
Cc1ccccc1OCCN1C(=O)NC2(CCc3ccccc32)C1=O (centres undefined)	0	5	36*	-4	-1	1	-11
Cc1cc2c(cc3c(=O)n(CC(=O)NC4CC4)nc(C)n32)s1	x	x	x	x	24	x	x
Cc1ccc(-c2csc(NC(=O)C3CCN(S(=O)(=O)c4cccs4)CC3)n2)cc1	-1	9	59*	2	-21	5	14
COc1ccc(-c2nc3c4ccccc4ccn3c2CN2CCCCC2)cc1	2	4	-12	18	43	x	x
Cc1cc(C)c([N+](=O)[O-])cc1NCC(=O)N1CCN(c2ccccc2)CC1	-1	2	38*	7	8	-5	-9
Oc1c(C(c2cccs2)N2CCN(c3ccccc3)CC2)ccc2cccnc12 (centres undefined)	2	x	-9	x	22	x	x
COc1ccc(/C=C2\Cc3ccccc3C2=O)cc1OC	0	6	6	-10	-10	x	x
COc1cc(CNCCSc2nnnn2C)cc(Br)c1OCc1ccc(F)cc1	-3	5	-12	x	-69	x	x
O=C(OCn1ncc(Br)c(Br)c1=O)c1ccc(F)cc1	-2	33	78*	x	33	117*	47*
CCC(C)[C@@H](NC(=O)OC(C)(C)C)c1nnc(S(=O)(=O)Cc2cccc(C)c2)o1 (some centres undefined)	-4	11	76*	-9	-2	109*	31
COc1ccc2c(c1)CCc1sc(NC(C)=O)nc1-2	x	7	x	x	-4	x	x
O=C(NCc1cccnc1)C(=O)N/N=C/c1ccc([N+](=O)[O-])cc1	1	5	30*	-12	17	10	4
Cc1ccc(OCCN2CCN(c3ncnc4sc(C)c(C)c34)CC2)cc1	-4	7	-17	x	-11	x	x
CCCC(=O)N(C1CC(C)C(C#N)(C#N)C1(C#N)C#N)N(C)C (centres undefined)	2	25	43*	22	-52	107*	36
